Values joined by “and” are separate entries in the source; they are usually repeats but may differ in a detail not shown here. Identical values can stand only once. Hit rate of the full screen: of about 5,500 compounds, about 2,000 (36%) were called active. Not shown: some 18% with an inconclusive outcome. Cut-off read from the data, not from the text of the source: active = normalized growth mostly below about 0.91 (no sharp cut-off); inconclusive = no clear call, values can overlap the other calls; inactive = mostly above about 0.92. The list shows a part of the results.
Test: chemical genetic growth profiling, strain panel (AID 1159580);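 note: tested at 20 µM; growth read once vehicle control cultures reached saturation at 30 °C; 1 = growth at the plate median or of vehicle wells; lower values mean less growth of the strain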
Conditions: S. cerevisiae deletion strains, growth OD

Measured: normalized growth

CC(=O)Nc1ccc(OC(=O)c2ccccc2O)cc1
inactive: locus YAL021C, strain ccr4, stronger effect = lower value 1 | locus YAL026C, strain drs2, stronger effect = lower value 0.949 | locus YAL030W, strain snc1, stronger effect = lower value 0.994 | locus YBL061C, strain skt5, stronger effect = lower value 0.972 | locus YBR171W, strain sec66, stronger effect = lower value 0.992 | locus YBR229C, strain ROT2, stronger effect = lower value 0.98 | locus YBR231C, strain swc5, stronger effect = lower value 0.992 | locus YBR279W, strain paf1, stronger effect = lower value 0.939 | locus YCL029C, strain bik1, stronger effect = lower value 0.954 | locus YCR088W, strain abp1, stronger effect = lower value 0.929 | locus YDL005C, strain med2, stronger effect = lower value 0.996 | locus YDL035C, strain GPR1, stronger effect = lower value 0.911 | locus YDL040C, strain nat1, stronger effect = lower value 0.99 | locus YDL074C, strain BRE1, stronger effect = lower value 0.788 | locus YDL101C, strain DUN1, stronger effect = lower value 0.947 | locus YDL185W, strain tfp1, stronger effect = lower value 0.954 | locus YDL192W, strain arf1, stronger effect = lower value 0.967 | locus YDR001C, strain nth1, stronger effect = lower value 0.959 | locus YDR069C, strain doa4, stronger effect = lower value 0.999 | locus YDR101C, strain arx1, stronger effect = lower value 0.937 | locus YDR137W, strain rgp1, stronger effect = lower value 0.958 | locus YDR162C, strain NBP2, stronger effect = lower value 0.943 | locus YDR297W, strain sur2, stronger effect = lower value 0.977 | locus YDR318W, strain mcm21, stronger effect = lower value 0.93 | locus YDR334W, strain swr1, stronger effect = lower value 0.962 | locus YDR335W, strain msn5, stronger effect = lower value 0.977 | locus YDR388W, stronger effect = lower value 0.944 | locus YEL003W, strain gim4, stronger effect = lower value 0.978 | locus YEL037C, strain rad23, stronger effect = lower value 0.968 | locus YEL061C, strain CIN8 (second series), stronger effect = lower value 0.971 | locus YEL061C, strain CIN8, stronger effect = lower value 0.98 | locus YER015W, strain faa2, stronger effect = lower value 0.934 | locus YER016W, strain bim1, stronger effect = lower value 0.933 | locus YER110C, stronger effect = lower value 0.951 | locus YER111C, strain swi4, stronger effect = lower value 0.991 | locus YER155C, strain BEM2, stronger effect = lower value 0.945 | locus YFR010W, strain ubp6, stronger effect = lower value 0.944 | locus YGL078C, strain dbp3, stronger effect = lower value 0.97 | locus YGL086W, strain mad1, stronger effect = lower value 0.935 | locus YGL167C, strain pmr1, stronger effect = lower value 1.01 | locus YGL173C, strain kem1, stronger effect = lower value 0.959 | locus YGL227W, strain vid30, stronger effect = lower value 0.959 | locus YGL248W, strain PDE1, stronger effect = lower value 0.904 | locus YHR013C, strain ard1, stronger effect = lower value 0.915 | locus YHR027C, strain rpn1, stronger effect = lower value 0.945 | locus YHR030C, strain SLT2, stronger effect = lower value 0.968 and 0.921 | locus YHR079C, strain IRE1 (second series), stronger effect = lower value 0.927 | locus YHR079C, strain IRE1, stronger effect = lower value 0.904 | locus YHR094C, strain hxt1, stronger effect = lower value 0.954 | locus YHR129C, strain ARP1, stronger effect = lower value 0.948 | locus YHR200W, strain rpn10, stronger effect = lower value 0.934 | locus YIL066C, strain RNR3, stronger effect = lower value 0.89 | locus YIL073C, strain SPO22, stronger effect = lower value 0.854 | locus YIL125W, strain kgd1, stronger effect = lower value 0.95 | locus YIR030C, strain dcg1, stronger effect = lower value 0.933 | locus YJL092W, strain hpr5, stronger effect = lower value 0.946 | locus YJL095W, strain BCK1 (second series), stronger effect = lower value 0.96 | locus YJL115W, strain asf1, stronger effect = lower value 0.989 | locus YJL129C, strain trk1, stronger effect = lower value 0.974 | locus YJL134W, strain LCB3, stronger effect = lower value 0.985 | locus YJL154C, strain vps35, stronger effect = lower value 0.985 | locus YJL166W, strain qcr8, stronger effect = lower value 0.952 | locus YJL168C, strain set2, stronger effect = lower value 0.958 | locus YJL187C, strain SWE1 (second series), stronger effect = lower value 0.93 | locus YJL187C, strain SWE1, stronger effect = lower value 0.985
0.738 (active) and 0.924 (inactive): locus YJL095W, strain BCK1, stronger effect = lower value
active: locus YBR009C, strain hhf1, stronger effect = lower value 0.862 | locus YBR021W, strain FUR4, stronger effect = lower value 0.807 | locus YBR023C, strain chs3, stronger effect = lower value 0.908 | locus YCL011C, strain gbp2, stronger effect = lower value 0.87 | locus YCL016C, strain dcc1, stronger effect = lower value 0.91 | locus YCL061C, strain MRC1, stronger effect = lower value 0.917 | locus YCL069W, strain vba3, stronger effect = lower value 0.908 | locus YDL134C, strain PPH21, stronger effect = lower value 0.878 | locus YDR159W, strain sac3, stronger effect = lower value 0.842 | locus YDR195W, strain ref2 1.15 [resistant] | locus YDR392W, strain spt3, stronger effect = lower value 0.712 | locus YDR502C, strain sam2, stronger effect = lower value 0.913 | locus YER155C, strain BEM2 (second series), stronger effect = lower value 0.765 | locus YER167W, strain BCK2, stronger effect = lower value 0.873 | locus YGL240W, strain doc1, stronger effect = lower value 0.882 | locus YGL253W, strain hxk2, stronger effect = lower value 0.879 | locus YGR078C, strain PAC10, stronger effect = lower value 0.848 | locus YGR135W, strain pre9, stronger effect = lower value 0.847 | locus YGR252W, strain gcn5, stronger effect = lower value 0.608 | locus YHR142W, strain chs7, stronger effect = lower value 0.803 | locus YJL164C, strain tpk1, stronger effect = lower value 0.897 | locus YJR043C, strain POL32, stronger effect = lower value 0.754
